Drawing on PubChem BioAssay (EPA / NIEHS), this text covers AC50 and outcome for 40 molecules.

The source made the active and inactive calls. How the source made its calls: active means hit-call score of the fitted dose curve at least 0.9, where 1 is the maximum; inactive means score below 0.9.

Read-out in this test: Vascular endothelial growth factor receptor 2 (Homo sapiens) (UniProt P35968)
Kind of test: BSK_4H_VEGFRII: BioMAP Diversity Plus: 4H Assay for Vascular endothelial growth factor receptor 2 (VEGFR2) Biomarker Activity (AID 2283031). The following applies: primary human endothelial cells (HUVEC); actives raise or lower the signal. The procedure: BSK_4H is a cell-based, multiplexed-readout assay that uses umbilical vein endothelium, a human vascular primary cell, with measurements taken at 24 hours after chemical dosing in a 96-well plate.BSK_4H_VEGFRII is an assay component measured in the BSK_4H assay. It measures VEGFRII antibody related to regulation of gene expression using ELISA technology.Data from the assay component BSK_4H_VEGFRII was analyzed into 1 assay endpoint. This assay endpoint, BSK_4H_VEGFRII, was analyzed with bidirectional fitting relative to DMSO as the negative control and baseline of activity. Using a type of binding reporter, gain or loss-of-signal activity can be used to understand changes in the signaling as they relate to the gene KDR. Furthermore, this assay endpoint can be referred to as a primary readout, because this assay has produced multiple assay endpoints where this one serves a signaling function. To generalize the intended target to other relatable targets, this assay endpoint is annotated to the kinase intended target family, where the subfamily is receptor tyrosine kinase.
The levels of cell surface (or secreted, indicated by the prefix "s") biomarker endpoints were measured by ELISA. Overt cytotoxicity to cells in confluent adherent cultures (all systems other than the BT system) was assessed by measuring total protein levels using sulforhodamine B (SRB) staining in parallel cultures at the time of biomarker measurements, indicated as SRB endpoints. For proliferation assays for adherent cell types, individual cell types are cultured at sub-confluence and relative cell numbers quantified by SRB staining at time points optimized for each system (48 h: 3C and CASM3C systems; 72 h: BT and HDF3CGF systems; 96 h: SAg system). SRB was performed by staining cells with 0.1% SRB after fixation with 10% TCA and reading wells at 560 nm.Viability and proliferation of PBMC (T cells) was quantified by Alamar Blue reduction for the SAg and BT systems. For PBMC viability (referred to as PBMC Cytotoxicity within the assay endpoint names), cells were plated (75,000/well in a 96-well plate) and then chemical samples added for 1 h before addition of activators, SEB and TSST-1 (20 ng/mL final concentration each). Cells were incubated for 90 h. Then, Alamar Blue (20 uL/well) (Invitrogen, Cat DAL1100) was added for 6 h, and the plates were read with a fluorescence microplate reader at 546/580 nm (excitation/emission). For PBMC proliferation, cells were plated and activated as above but incubated for only 16 h prior to addition of Alamar Blue. Plates were read after 6 h.
As a reminder, the AC50 is the concentration at which the activity in the assay is half-maximal. In the case of `N#CCCC(Br)(C#N)CBr` (stereo not given), the AC50 is 5.39 µM (active).

On to `CCC(C)(C#N)N=NC(C)(C#N)CC` (stereo not given), for which the result was inactive.

On to `OCCN(CCO)CCO`, for which the result was inactive.

Consider `Clc1cccc(Cl)c1`, for which the outcome was inactive.

In the case of `O=C(CCl)NCO`, the result was inactive.

Take `CC(C)=CC1C(C(=O)OCc2cccc(Oc3ccccc3)c2)C1(C)C` (stereo not given): the result was inactive.

With `Cc1cc(C(C)(C)c2ccc(O)c(C)c2)ccc1O`, the result was inactive.

With `Cc1cc(Cl)ccc1N`, the outcome was inactive.

For the molecule `CCOP(=S)(OCC)OP(=S)(OCC)OCC`, the outcome was inactive.

On to `O=S(=O)(c1ccc(Cl)cc1)c1cc(Cl)c(Cl)cc1Cl`, for which the outcome was inactive.

As to `O=C(O)COc1cc(Cl)c(Cl)cc1Cl`, the outcome was inactive.

Consider `O=C(O)C1(c2ccc3c(c2)OC[C@H](Cc2ccc(-c4ccccc4)cc2)[C@H]3O)CCCC1`, for which the outcome was inactive.

Take `N#Cc1cccnc1`: the outcome was inactive.

Take `[Cl][Sn]([c]1ccccc1)([c]1ccccc1)[c]1ccccc1`: the outcome was inactive.

Take `CCOP(=S)(OCC)SCS(=O)(=O)C(C)(C)C`: the result was inactive.

In the case of `Nc1c(Oc2ccccc2)cc(O)c2c1C(=O)c1ccccc1C2=O`, the outcome was inactive.

`O=[N+]([O-])c1ccc(Nc2ccccc2)cc1`: the outcome was inactive.

Consider `CC(C)(C)c1ccccc1O`, for which the outcome was inactive.

With `Cc1ccccc1OP(=O)(Oc1ccccc1C)Oc1ccccc1C`, the AC50 was 9.28 µM (active).

In the case of `CC(C)(COCC1CO1)COCC1CO1` (stereo not given), the outcome was inactive.

On to `CCCCCCCCCCCCc1cccc(S(=O)(=O)O)c1`, for which the outcome was inactive.

On to `Oc1ccc(Cc2ccc(O)cc2)cc1`, for which the outcome was inactive.

`COc1ccccc1N`: the outcome was inactive.

As to `NC(=O)CCl`, the outcome was inactive.

For the molecule `CC(C)O.CC(C)O.OCCN(CCO)CCO.OCCN(CCO)CCO.[Ti]`, the outcome was inactive.

Consider `CCOC(=O)C(SP(=S)(OC)OC)c1ccccc1` (stereo not given), for which the result was inactive.

On to `O=C(Cc1ccccc1)OCCc1ccccc1`, for which the result was inactive.

For the molecule `Cc1ccc2nc3sc(=O)sc3nc2c1`, the AC50 was 9.18 µM (active).

For the molecule `CCOC(=O)CC(=O)CCl`, the outcome was inactive.

Regarding `Oc1cccc(-c2ccccc2)c1`, the outcome was inactive.

For `Cc1ccc(OP(=O)(Oc2ccc(C)cc2C)Oc2ccc(C)cc2C)c(C)c1`, the result was inactive.

As for `CCOC(=O)CCN(SN(C)C(=O)Oc1cccc2c1OC(C)(C)C2)C(C)C`, the result was inactive.

In the case of `Oc1c(Br)cc(Br)cc1Br`, the AC50 was 27.3 µM (active).

With `c1ccc2sc(SNC3CCCCC3)nc2c1`, the result was inactive.

Turning to `CCOP(=O)(OCC)SCCSCC`, the result was inactive.

Consider `Oc1cc(Cl)c(Cl)cc1Cl`, for which the AC50 is 31 µM (active).

Regarding `Cc1cccc(OP(=O)(Oc2cccc(C)c2)Oc2cccc(C)c2)c1`, the outcome was inactive.

As to `CCCCCCCCCCCCN(C)C`, the outcome was inactive.

In the case of `Oc1c(Cl)cc(Cl)cc1Cl`, the outcome was inactive.

Turning to `CC(C)(C)c1cc([N+](=O)[O-])cc(C(C)(C)C)c1O`, the result was inactive.
